Assay outcomes as filed in PubChem BioAssay.
This is a sample that favours compounds with a hit; in the whole collection about 3.5% have one here.
mHTT CaM bind: inhibitors of human mutant huntingtin-calmodulin interaction. AlphaScreen His-mHTT/GST-CaM binding, luminescence. inhibition, % at 15 µM. 190,000 compounds, 3.6% hits
Target sequence (P42858 whole entry, looked up, change not shown): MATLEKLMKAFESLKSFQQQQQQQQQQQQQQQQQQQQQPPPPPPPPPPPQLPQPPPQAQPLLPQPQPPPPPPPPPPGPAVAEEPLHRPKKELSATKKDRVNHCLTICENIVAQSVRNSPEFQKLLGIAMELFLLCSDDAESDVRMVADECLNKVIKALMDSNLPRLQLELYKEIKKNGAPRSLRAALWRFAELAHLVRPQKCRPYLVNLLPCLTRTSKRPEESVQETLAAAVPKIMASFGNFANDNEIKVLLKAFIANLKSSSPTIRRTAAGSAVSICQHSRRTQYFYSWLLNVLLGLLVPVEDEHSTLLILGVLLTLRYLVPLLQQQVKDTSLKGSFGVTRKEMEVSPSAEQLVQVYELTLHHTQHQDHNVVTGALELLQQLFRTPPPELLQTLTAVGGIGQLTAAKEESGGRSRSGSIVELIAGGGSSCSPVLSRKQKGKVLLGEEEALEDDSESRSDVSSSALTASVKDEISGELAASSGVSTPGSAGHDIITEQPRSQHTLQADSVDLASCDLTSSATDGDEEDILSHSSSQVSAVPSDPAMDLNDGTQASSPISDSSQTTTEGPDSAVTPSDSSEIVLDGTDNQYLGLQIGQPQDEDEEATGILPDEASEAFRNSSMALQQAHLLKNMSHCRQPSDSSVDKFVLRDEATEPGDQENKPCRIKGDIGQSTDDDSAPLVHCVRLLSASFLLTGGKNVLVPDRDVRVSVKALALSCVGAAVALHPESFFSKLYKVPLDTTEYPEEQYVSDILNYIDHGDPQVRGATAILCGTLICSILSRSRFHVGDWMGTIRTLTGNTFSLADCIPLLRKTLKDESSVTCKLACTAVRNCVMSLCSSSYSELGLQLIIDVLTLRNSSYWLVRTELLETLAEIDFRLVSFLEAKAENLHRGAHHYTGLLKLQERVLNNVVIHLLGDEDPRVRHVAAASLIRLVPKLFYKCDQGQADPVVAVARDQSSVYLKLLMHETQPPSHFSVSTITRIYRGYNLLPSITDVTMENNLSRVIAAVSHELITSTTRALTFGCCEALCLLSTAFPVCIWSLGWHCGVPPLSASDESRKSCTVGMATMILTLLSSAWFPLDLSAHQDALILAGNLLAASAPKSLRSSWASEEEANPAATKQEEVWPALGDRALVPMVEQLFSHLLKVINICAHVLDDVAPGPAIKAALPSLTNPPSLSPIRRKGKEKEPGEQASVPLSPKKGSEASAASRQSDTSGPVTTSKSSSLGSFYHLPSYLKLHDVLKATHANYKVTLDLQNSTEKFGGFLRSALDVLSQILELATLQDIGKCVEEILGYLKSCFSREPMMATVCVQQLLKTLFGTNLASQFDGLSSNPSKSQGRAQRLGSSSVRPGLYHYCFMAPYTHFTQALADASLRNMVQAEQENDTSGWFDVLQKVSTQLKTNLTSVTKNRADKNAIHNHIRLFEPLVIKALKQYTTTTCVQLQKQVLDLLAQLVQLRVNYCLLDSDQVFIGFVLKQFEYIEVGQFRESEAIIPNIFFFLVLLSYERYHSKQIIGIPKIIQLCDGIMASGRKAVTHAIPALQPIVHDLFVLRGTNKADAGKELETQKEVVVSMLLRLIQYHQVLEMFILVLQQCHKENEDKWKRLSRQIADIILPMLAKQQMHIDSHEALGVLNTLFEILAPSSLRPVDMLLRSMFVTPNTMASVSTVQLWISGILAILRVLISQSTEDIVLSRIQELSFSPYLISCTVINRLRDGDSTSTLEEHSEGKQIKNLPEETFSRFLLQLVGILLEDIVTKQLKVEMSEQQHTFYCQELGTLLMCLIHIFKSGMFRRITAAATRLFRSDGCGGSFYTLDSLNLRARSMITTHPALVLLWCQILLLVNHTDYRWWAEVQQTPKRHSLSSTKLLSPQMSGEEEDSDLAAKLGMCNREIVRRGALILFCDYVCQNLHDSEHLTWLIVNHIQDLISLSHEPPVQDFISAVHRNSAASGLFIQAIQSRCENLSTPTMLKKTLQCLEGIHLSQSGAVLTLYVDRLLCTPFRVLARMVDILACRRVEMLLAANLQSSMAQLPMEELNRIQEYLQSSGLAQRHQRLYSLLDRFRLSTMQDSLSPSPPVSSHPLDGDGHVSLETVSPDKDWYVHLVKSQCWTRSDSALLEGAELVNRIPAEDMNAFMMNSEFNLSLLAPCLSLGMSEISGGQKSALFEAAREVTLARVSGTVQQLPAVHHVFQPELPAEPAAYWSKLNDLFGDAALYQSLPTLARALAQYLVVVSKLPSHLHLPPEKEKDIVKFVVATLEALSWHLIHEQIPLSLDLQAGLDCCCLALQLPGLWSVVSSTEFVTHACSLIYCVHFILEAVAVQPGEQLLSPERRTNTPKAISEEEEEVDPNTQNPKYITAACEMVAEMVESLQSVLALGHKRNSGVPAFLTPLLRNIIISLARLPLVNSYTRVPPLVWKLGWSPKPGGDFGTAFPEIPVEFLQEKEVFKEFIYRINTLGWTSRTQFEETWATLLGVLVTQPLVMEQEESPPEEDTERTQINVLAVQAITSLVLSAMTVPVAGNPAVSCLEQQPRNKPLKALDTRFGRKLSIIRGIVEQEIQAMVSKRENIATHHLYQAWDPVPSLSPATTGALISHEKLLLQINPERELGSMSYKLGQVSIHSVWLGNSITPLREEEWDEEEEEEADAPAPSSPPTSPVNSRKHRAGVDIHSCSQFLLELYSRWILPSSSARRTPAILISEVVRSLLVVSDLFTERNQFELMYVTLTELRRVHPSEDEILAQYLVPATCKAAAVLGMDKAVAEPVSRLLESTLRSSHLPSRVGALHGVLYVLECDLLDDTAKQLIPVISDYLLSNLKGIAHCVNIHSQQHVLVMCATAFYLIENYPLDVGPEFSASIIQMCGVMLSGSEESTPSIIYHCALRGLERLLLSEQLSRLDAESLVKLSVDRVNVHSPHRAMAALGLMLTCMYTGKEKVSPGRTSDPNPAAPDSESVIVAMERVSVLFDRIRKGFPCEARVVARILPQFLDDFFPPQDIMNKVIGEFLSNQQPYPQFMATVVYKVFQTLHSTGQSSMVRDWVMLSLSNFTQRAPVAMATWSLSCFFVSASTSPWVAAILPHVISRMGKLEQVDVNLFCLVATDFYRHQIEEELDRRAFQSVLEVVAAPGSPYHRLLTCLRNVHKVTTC
Pf apPOL block: Pf-apPOL DNA polymerase inhibition | inhibition, % at 10 µM | Recombinant Pf-apPOL, molecular beacon fluorescence, 1.5 h | 210,000 compounds, 0.25% hits
Each line names hits and unclear results; the compound was inactive in the other large screens; ! = repeats disagree. Rule as the data show it: active = inhibition above about 50%; inactive = the rest.

N#C/C(=C\c1cn(Cc2ccc(Cl)cc2)c2ccccc12)c1nn(CCO)c(N)c1C#N	mHTT CaM bind 69.0
CCC(CC)C(=O)NCCc1ccccc1	none
CNC(=O)N1CCCC(c2cccc(C(=O)NCc3cccc(F)c3)c2)C1 (configuration not stated)	none
O=C(Nc1ccc(Cl)cc1)OCc1cccc(COC(=O)Nc2ccc(Cl)cc2)n1	none (no result: mHTT CaM bind)
O=C(NCc1ccc2c(c1)OCO2)C1CCN(c2ccc(N3CCOCC3)nn2)CC1	none
CCCCN(CCCC)S(=O)(=O)c1ccc(C(=O)Nc2nnc(C)o2)cc1	mHTT CaM bind 58
CCCCN1C(=O)C(C)(C(=O)N2CCN(CC)CC2)Oc2cccnc21 (configuration not stated)	none
Cc1cc(C(=O)Nc2cccc(Cl)c2)nc2ccnn12	none
O=C(NCCc1ccccc1)N1CCC2(CC1)Nc1ccccc1-n1cccc12	mHTT CaM bind 69
CCN1CCN(C(=O)CC(c2ccccc2C)c2cnc3n2C(C)CCC3)CC1 (configuration not stated)	none
CN(C)c1ccc(-c2c([C@H]3[C@@H]4C=CCC[C@@]4(C)C(=O)N3Cc3ccccc3)ccc3ccccc23)cc1	none
Cc1ccccc1CNC(=O)C1(C)CCCN(S(=O)(=O)c2ccc(F)cc2)C1 (configuration not stated)	none
O=C1OC(c2ccccc2Cl)=N/C1=C\c1ccccc1	mHTT CaM bind 51
Cc1ccc(NC(=O)/C(C#N)=C2\NC(C)(C)Cc3ccccc32)c(C)c1	none
COc1ccc(NC(=O)C(=O)NCC(c2ccsc2)N(C)C)cc1Cl (configuration not stated)	none
COc1cc(C2C(C#N)=C(N)Oc3c2oc(CO)cc3=O)c([N+](=O)[O-])cc1OC (configuration not stated)	none
Brc1ccc2[nH]c3c(c2c1)CCC3	none (no result: mHTT CaM bind)
Cc1c(Cl)cccc1NC(=O)CN1CCC2(CC1)N=C(c1cccc(Cl)c1)C(=O)N2	none
CC1=NN(c2ccccc2)C(=O)/C1=C/c1ccc2c(c1)OCO2	none
O=[N+]([O-])c1cc(Cl)ccc1Sc1ccccc1	none (no result: mHTT CaM bind)
COc1cc(C2C(C#N)=C(N)Oc3n[nH]c(C(F)(F)F)c32)cc(OC)c1OC (configuration not stated)	none
O=C1C(=Cc2ccc(Br)cc2)Oc2c1ccc(O)c2CN1CCCC1	none
COc1ccc(CCNc2oc(COc3ccc(OC)cc3)nc2C#N)cc1	none
O=C1c2[nH]nc(-c3ccccc3)c2C(c2ccccc2[N+](=O)[O-])N1c1ccccc1 (configuration not stated)	mHTT CaM bind 59.0
CC(C)n1c(=N)c(C(=O)NCC2CCCO2)cc2c(=O)n3ccccc3nc21 (configuration not stated)	none
COc1cc(C=O)cc(Br)c1OCc1ccc(C(=O)O)cc1	none
COc1ccc(-c2c(C#N)c(N)n3c(nc4ccccc43)c2C#N)cc1	mHTT CaM bind 94
COc1ccccc1C(NC(=O)C1CCCCC1)c1cc([N+](=O)[O-])c2cccnc2c1O (configuration not stated)	mHTT CaM bind 54
OC(CN1CCN(C/C=C/c2ccccc2)CC1)Cn1c2ccccc2c2ccccc21 (configuration not stated)	mHTT CaM bind 99.8
CN(C)c1ccc(CNS(=O)(=O)c2ccc3[nH]c4c(c3c2)CCCCC4)cc1	mHTT CaM bind 55
CC(C)(C)c1cc(C(=O)O)cc(C(C)(C)C)c1O	none
Cc1nc2cc(N3CC(C(=O)NCc4ccc(OC(C)C)cc4)CC3=O)ccc2o1 (configuration not stated)	mHTT CaM bind 100
O=C1c2ccccc2NC(c2ccc(Cl)cc2Cl)N1O (configuration not stated)	none
COCCn1cc2c3c(cccc31)CN(C(=O)Cc1c(F)cccc1Cl)CC2	none
N#CSC(CS(=O)(=O)c1cccc([N+](=O)[O-])c1)c1ccccc1 (configuration not stated)	mHTT CaM bind 93.7
O=C(NCc1ccco1)c1cc2n(n1)CCCN(Cc1ccc(Cl)cc1)C2=O	none
Cc1ccc(S(=O)(=O)N=S(C)CC2CC2(Cl)Cl)cc1 (configuration not stated)	none
O=[N+]([O-])c1cc(Oc2ccc3c(c2)CCC3)cc(-n2cnnn2)c1	mHTT CaM bind 51 (no result: Pf apPOL block)
CCOc1ccc(S(=O)(=O)N2CCSC2c2ccccc2)cc1 (configuration not stated)	none
COc1cc(/C=C2/C(=O)N(c3ccccc3)N=C2C)cc(Br)c1O	mHTT CaM bind 55.0
Nc1nc2ccccc2n1Cc1ccc(Br)cc1	none
CC1(C)CC(=O)C2=C(C1)NC1=C(C(=O)c3ccccc31)C2c1cc(Br)ccc1O (configuration not stated)	mHTT CaM bind 56.0
Cc1cc(Cl)ccc1NC(=O)C1CC(=O)N(c2ccc3c(c2)CCN3C(=O)C2CC2)C1 (configuration not stated)	none
O=C(Nc1cccc(F)c1)C1CCCN(C(=O)c2ccccc2F)C1 (configuration not stated)	none
CCOCC(=O)N1CCCC(c2ccnc(Nc3cccc(F)c3)n2)C1 (configuration not stated)	mHTT CaM bind 61.5
CC(C)NC(=O)C1CCCN1C(=O)c1cc(-c2cccc(Cl)c2)on1 (configuration not stated)	none
COCCCN1COc2ccc3c(c2C1)OC(=Cc1cc(OC)c(OC)c(OC)c1)C3=O	none
COCc1noc(C2CCCCN2Cc2nc(-c3cccnc3)no2)n1 (configuration not stated)	none
CSc1nnc(-c2ccco2)c(-c2ccco2)n1	none
CC1C(=O)N(Cc2cn(Cc3ccco3)nn2)CCS(=O)(=O)N1Cc1ccc(-c2cccnc2)cc1 (configuration not stated)	none
COc1cc(OC)c2c(-c3ccccc3)cc(=O)oc2c1C(CC(=O)N1CCCC1)c1ccc2c(c1)OCO2 (configuration not stated)	mHTT CaM bind 69
CCC(C)(C)c1ccc(OCC(O)CN2CCOCC2)c(C(C)(C)CC)c1 (configuration not stated)	mHTT CaM bind 94
COCCN(CCOC)S(=O)(=O)c1ccc(C(=O)Nc2nnc(C)o2)cc1	none
CCc1ccc(C(=O)N2CCC(n3c(-c4ccco4)nc4cccnc43)C2)cc1 (configuration not stated)	mHTT CaM bind 75.6
COc1ccccc1N1CCN(c2ccc([N+](=O)[O-])c3cccnc23)CC1	none
CCCn1cnc2ccc(-c3noc(Cc4cccs4)n3)cc21	none
CCOC(=O)C1CCN(CC(=O)O)CC1	none
O=C(Nc1ccncc1)c1c(O)c2cccc3c2n(c1=O)CC3	none
Cc1ccc(C(=O)N/C(=C\c2ccco2)C(=O)N2CCN(c3ccccn3)CC2)cc1C	mHTT CaM bind 70.0
CC(C)C1C(=O)N(Cc2cn(CCC3OCCCO3)nn2)CCS(=O)(=O)N1Cc1ccc(-c2ccccc2)cc1 (configuration not stated)	mHTT CaM bind 56
CCOc1ccccc1NC(=O)N1CCCC1c1nc(-c2ccc(F)cc2F)no1 (configuration not stated)	none
COc1cc(/C=C2/C(=O)N(c3ccccc3)N=C2C)cc([N+](=O)[O-])c1O	mHTT CaM bind 57.0
COc1ccccc1NC(=O)CN1CCC2(CC1)N=C(c1ccc(Cl)cc1)C(=O)N2	none
Cc1ccc(C2=NC(C)(C)NC(c3ccccc3O)C2)cc1 (configuration not stated)	mHTT CaM bind 100.0
COc1cc(CN2CCCCCC2)cc(I)c1O	none
COc1ccc(Nc2ncc3c(n2)CCN(Cc2ccccc2OC)C3)cc1	none
COc1ccccc1CC(=O)NCCCc1ccccc1	none
COc1ccc(OCC(=O)N2CCC3(CC2)Nc2cc(C)ccc2-n2cccc23)cc1	mHTT CaM bind 54
